Assay outcomes deposited in PubChem by National Center for Advancing Translational Sciences (NCATS).
Only some compounds are listed: those with a hit (about 5.9% of all), similar ones and a draw of the others.
ATXN2 expr inh – reduces ATXN2 reporter expression in HEK-293 cells; HEK-293 ATXN2-luciferase reporter, luminescence, 24 h; Potency, µM (highest dose often 57 µM), without a hit: at the highest dose activity change, negative = inhibition, actives largely listed as inhibitors; 360,000 tested, 0.72% active; AID 1745845; also: potency is read from the fitted curve at half-maximal effect; % is scaled to controls: 0 for no effect and ±100 for the full control effect; nearly all actives have a fitted effect of over 55% in size
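ATXN2-luciferase reporter cells (luciferase flanked by upstream and downstream ATXN2 gene portions) were treated 24 h at 37 °C with compounds at up to 57 uM. SteadyGlo luminescence gave expression; GF-AFC fluorescence gave viability.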
KB-V1 cytotox – kills drug-selected multidrug resistant KB-V1 cells; KB-V1 MDR cells viability, CellTiter-Glo, 72 h; Potency, µM (series often up to 46.1 µM), hits mostly cytotoxic; 400,000 tested, 3.4% active; AID 1347076; also: potency is read from the fitted curve at half-maximal effect; % is scaled to controls: 0 for no effect and ±100 for the full control effect; nearly all actives have a fitted effect of over 60% in size
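KB-V1, DMEM (no phenol red) + 10% FBS; cpd pin-transferred, titration series; 72 h, 37 degrees C; CellTiter-Glo, luminescence. Data normalized, curve-fit.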
S2 tox – viability counter-screen for ATXN expression inhibitors. S2 cells (HEK-293 line with an ATXN2-luciferase reporter) viability, CellTiter-Fluor protease fluorescence, 24 h. Potency, µM (top dose mostly 56.7 µM), usual class: cytotoxic. 400,000 tested, 0.49% active. AID 651635; also: potency is read from the fitted curve at half-maximal effect; nearly all actives have a fitted effect of over 40% in size
TGFb SMAD3 inh – blocks TGF-b signaling | HepG2 CAGA-GFP TGF-b/SMAD3 reporter, GFP fluorescence, 18 h; TGF-beta stimulated, 500 pg/mL final | Potency, µM (series often up to 46.1 µM), without a hit: at the top dose activity, negative = inhibition, most hits filed as inhibitors | 410,000 tested, 1.2% active | AID 588855; also: potency is read from the fitted curve at half-maximal effect; % is scaled to controls: 0 for no effect and ±100 for the full control effect; nearly all actives have a fitted effect of over 65% in size
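Read-out: total well GFP (ex488/em500-530) summed from mean per-cell fluorescence. Cells: HEPG2 CAGA-GFP, 1% FBS DMEM, 18 h at 37 degrees C with 500 pg/mL final TGF-beta. Unstimulated wells served as the full-inhibition control; stimulated DMSO wells = 0%.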
KB-3-1 cytotox – kills parental KB-3-1 adenocarcinoma cells; KB-3-1 viability, CellTiter-Glo ATP luminescence, 72 h; Potency, µM (titrated, usually from 46.1 µM), usual class: cytotoxic; 400,000 tested, 1.4% active; also: potency is read from the fitted curve at half-maximal effect; % is scaled to controls: 0 for no effect and ±100 for the full control effect; nearly all actives have a fitted effect of over 60% in size
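Multi-concentration cytotoxicity screen in KB-3-1 cells grown in DMEM lacking phenol red with 10% FBS. After 72 h at 37 °C with compound, ATP-dependent luminescence was recorded.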
HepG2 tox – kills HepG2 cells in TGF-b inhibitor counter-screen; HepG2 CAGA-GFP viability, ATP luminescence, 18 h; Potency, µM (top dose mostly 46.1 µM), without a hit: top-dose activity change, negative = cytotoxicity, usual class: cytotoxic; 410,000 tested, 0.76% active; AID 588856; also: potency is read from the fitted curve at half-maximal effect
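HepG2 CAGA-GFP cells (1000/well, DMEM with 1% FBS) received compound, then TGF-beta at 500 pg/mL final, and were incubated 18 hours at 37 degrees C. Viability was read by CellTiter-Glo luminescence. Media-only wells were set as complete cell-killing and DMSO as no toxicity.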
SKNSH spheroid – SK-N-SH 3D spheroid viability loss; shares compounds with ATXN2 expr inh; SK-N-SH 3D spheroid viability, PI/Hoechst imaging, 72 h; Potency, µM (highest dose often 30.7 µM), actives largely listed as inhibitors; 65 tested, 70% active; AID 1347135
SJGBM2 3D viab – reduced viability of SJ-GBM2 3D spheroids, orthogonal test. SJ-GBM2 3D spheroid viability, PI/Hoechst imaging, 72 h. 65 tested, 80% active. shares compounds with ATXN2 expr inh. Potency, µM (doses to about 30.7 µM), most hits filed as inhibitors. AID 1347136
Daoy 3D tox – kills Daoy spheroids in orthogonal 3D test; shares compounds with ATXN2 expr inh; Daoy 3D spheroid viability, PI/Hoechst imaging, 72 h; Potency, µM (titrated, usually from 30.7 µM), hits mostly inhibitors; 65 tested, 50% active; AID 1347137
TC32 3D casp – TC32 spheroid caspase-3/7 activation, orthogonal screen | Potency, µM (doses to about 30.7 µM), hits mostly inhibitors | 65 tested, 30% active | AID 1347138 | shares compounds with ATXN2 expr inh | TC32 3D spheroids, caspase-3/7 fluorescence imaging, 24 h
TC32 spheroid – reduced viability of TC32 3D spheroids, orthogonal test; shares compounds with ATXN2 expr inh; TC32 3D spheroid viability, PI/Hoechst imaging, 72 h; Potency, µM (series often up to 30.7 µM), most hits filed as inhibitors; 65 tested, 60% active; AID 1347139
MG63 spheroid – kills MG-63 (6-TG R) spheroids in orthogonal 3D test | shares compounds with ATXN2 expr inh | MG-63 (6-TG R) 3D spheroid viability, PI/Hoechst imaging, 72 h | Potency, µM (top dose mostly 30.7 µM), hits mostly inhibitors | 65 tested, 50% active | AID 1347140
RD spheroid – RD 3D spheroid viability loss. AID 1347141. 65 tested, 50% active. RD rhabdomyosarcoma 3D spheroid viability, PI/Hoechst imaging, 72 h. shares compounds with ATXN2 expr inh. Potency, µM (titrated, usually from 30.7 µM), most hits filed as inhibitors
Numbers without * were called inactive. Calls follow the shape of the dose curve; as a rule, active = well fitted curve in the direction sought with a large enough effect; inconclusive = small, poorly fitted or top-dose-only effect, or another doubt; inactive = no such curve, though single readings can be large; an effect the other way counts as inactive or inconclusive.

What do the screens show for `CCc1ccc2c(c1)C(=O)C(=O)N2CCS(=O)(=O)c1ccccc1`?
KB-V1 cytotox: inactive; S2 tox: inactive; TGFb SMAD3 inh: inconclusive; KB-3-1 cytotox: inactive; HepG2 tox: -8%

Results for COc1cccc2c1C(=O)/C(=C/c1ccc(N(C)C)cc1)C2 ?
KB-V1 cytotox: inactive; TGFb SMAD3 inh: -3%; KB-3-1 cytotox: inactive; HepG2 tox: -35%

Results for CN(C)c1cccc(-c2cc(N3CCC(C(N)=O)CC3)ncn2)c1 ?
KB-V1 cytotox: inactive; KB-3-1 cytotox: inconclusive

How did O=c1c2cc3c(cc2nc2sc(Nc4ccccc4)nn12)OCO3 do in these assays?
ATXN2 expr inh: 56%; KB-V1 cytotox: inactive; S2 tox: inactive; TGFb SMAD3 inh: 20%; KB-3-1 cytotox: inactive; HepG2 tox: -12%

How did COC(=O)Nc1nc2ccc(S(=O)c3ccccc3)cc2[nH]1 (stereo not drawn) do in these assays?
ATXN2 expr inh: -12%; S2 tox: inconclusive; SKNSH spheroid: inconclusive; SJGBM2 3D viab: 0.57µM*; Daoy 3D tox: inconclusive; TC32 3D casp: inconclusive; TC32 spheroid: 0.64µM*; MG63 spheroid: inconclusive; RD spheroid: inconclusive

How did CN(C)/N=N/c1nc[nH]c1C(N)=O do in these assays?
ATXN2 expr inh: -27%; S2 tox: inactive; SKNSH spheroid: inactive; SJGBM2 3D viab: inconclusive; Daoy 3D tox: inactive; TC32 3D casp: inactive; TC32 spheroid: inactive; MG63 spheroid: inactive; RD spheroid: inactive
